Drawing on PubChem BioAssay AID2546 (National Center for Advancing Translational Sciences (NCATS), 2010), this text covers Potency and activity, negative = inhibition for 65 compounds.

Among all 310,000 compounds or so, about 11,000 (3.5%) were called active. Inconclusive results (about 8%) are left out. Shown is part of a subset that was picked to be rich in actives. Where a call stands in place of a potency, no number is given. Values without a mark were called inactive. Calls follow the shape of the dose curve; as a rule, active = well fitted inhibition curve with a large enough effect; inconclusive = small, poorly fitted or top-dose-only effect, or effect the other way; inactive = flat fitted curve, though single readings scatter.
Potency is read from the fitted curve at half-maximal effect.

A short description of the assay: VP16 counterscreen qHTS for inhibitors of ROR gamma transcriptional activity.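 Also: Gal4-VP16 expression switched on by copper sulfate through the metallothionein promoter; nearly all actives have a fitted effect of over 50% in size.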 Particulars: Drosophila S2 Gal4-VP16 UAS-luciferase, luminescence, 20 h; series mostly up to 53.6 µM. On the technique in general: The purpose of a counterscreen is to sort out artefacts and off-target activity.
In the case of `O=C(CN(C(=O)CCC(=O)Nc1nccs1)c1ccc(F)cc1)NCc1ccc2c(c1)OCO2`, the Potency entry was “inactive”.
Same read-out and setting: the result for `COc1cc(C(=O)NCc2ccncc2)cc(Br)c1OCc1ccccc1` reads “inactive”; that for `O=c1onc(-c2c(F)cccc2F)n1-c1ccccc1Cl`, “inactive”; that for `CCS(=O)(=O)N1Cc2ccccc2CC1C(=O)Nc1ccc(OC)cc1OC` (stereo not given), “inactive”.
Regarding `CCN(CC(=O)NCCCN1CCOCC1)S(=O)(=O)c1cc(Cl)ccc1Cl`, the Potency result was “inactive”.
On the same count and under the same terms, the entry for `COc1cc(OC)cc(C(=O)NCCSCc2ccc(Cl)cc2)c1` is “inactive”.
Same read-out and setting: the entry for `CCN(CC)c1ccc(C(=O)Nn2c(C)nc3ccccc3c2=O)cc1` is “inactive”.
Still for that read-out and setting: the result for `Cc1cc(C(=O)N/N=C/c2ccccn2)c2ccccc2n1` reads “inactive”.
With `CCOC(=O)c1c(-c2ccc(-c3ccccc3)cc2)csc1NC(=O)CCC(=O)O`, the Potency result was “inactive”.
Still for that read-out and setting: the result for `C=CCn1c(C)cc(C2=NNC(=NCC)SC2)c1C` reads 1 µM (active).
With `COc1cc2c(cc1OC)CN(CC(=O)Nc1ccc(F)cc1)CC2`, the Potency entry was “inactive”.
Still for that read-out and setting: the result for `Cc1cc2[nH]ncc2cc1NC(=S)NC(=O)c1ccccc1` reads “inactive”; that for `O=C(NCc1ccco1)c1cccn2c(=O)c3c4c(sc3nc12)CCCC4`, 11.2 µM (active); that for `COc1ccc(C(=O)Nc2ccc(NC(=O)C(C)C)nc2)cc1`, “inactive”.
Same read-out and setting: the figure for `COc1ccc(CC(=O)Nc2nc(-c3ccc(F)c(F)c3)cs2)cc1OC` is 15.8 µM (active); for `NS(=O)(=O)c1cccc(NC(=O)CSc2nc3ccccc3n2-c2ccccc2)c1` it is “inactive”; for `COc1ccc(C(=O)Nc2ccc(N3CCC(C)CC3)cc2)cc1Br` it is “inactive”.
Take `CN(c1ccccc1)S(=O)(=O)c1ccc(Cl)c(C(=O)OCC(N)=O)c1`: the Potency result is “inactive”.
Turning to `CC1=NN(C(=O)c2ccc(Br)cc2)C(O)(c2ccccc2)C1` (stereo not given), the activity, negative = inhibition is -2.82% [at 10 µM].
For `Cc1ccc2nc(N(CCN(C)C)C(=O)C3=COCCO3)sc2c1`, the Potency result is “inactive”.
The same measure, in the same setting: the entry for `CC(C)CC(=O)NC(=S)Nc1cc(C(=O)O)ccc1Cl` is “inactive”; for `CCn1c(=S)[nH]c2sc3c(c2c1=O)CCCCC3` it is 1.12 µM (active).
Turning to `CC(=O)N1CCN(c2ccc(NCc3ccc(C(C)C)cc3)cc2)CC1`, the Potency is 1.12 µM (active).
Still for that read-out and setting: the result for `O=C(NCCN1CCOCC1)c1ccc(/C=C2\Sc3ccccc3N(Cc3ccc(F)cc3)C2=O)cc1` reads “inactive”.
For `CCC1(C)Cc2c(sc3[nH]c(=S)n(Cc4ccccc4)c(=O)c23)CO1` (stereo not given), the Potency was 1.26 µM (active).
`COc1cc(/C=N\NC(=O)C2C(=O)NCC2c2ccccc2)cc(OC)c1O` (stereo not given): the Potency result is “inactive”.
On the same count and under the same terms, the entry for `CCOC(=O)N1CCN(C(=O)c2ccc3c(=O)n(CCc4ccc(OC)c(OC)c4)c(=O)[nH]c3c2)CC1` is “inactive”; for `CC(C)C[C@@H](COc1ccccc1)N1CCN(CC(C)C)CCC1=O` it is “inactive”; for `Clc1ccc(-c2nnc(SCc3nc4ccccc4s3)o2)cc1` it is “inactive”.
The same measure, in the same setting: the entry for `Cc1onc(-c2ccccc2)c1C(=O)N1CCN(S(=O)(=O)c2ccccc2C(F)(F)F)CC1` is “inactive”; for `COC1=C(N2CCOCC2)C(=O)c2ccccc2C1=O` it is “inactive”; for `CC(CCc1ccc(O)cc1)NCc1ccc(Cl)cc1Cl` (stereo not given) it is “inactive”.
On to `N#Cc1ccc(C(=O)Nc2cccc3cccnc23)c(F)c1`, for which the Potency entry is “inactive”.
The same measure, in the same setting: the entry for `COc1ccc(C(=O)NCC(=O)N/N=C/c2ccc([N+](=O)[O-])o2)cc1OC` is “inactive”; for `O=S(=O)(NC1CCCCC1N1CCN(c2ccccc2F)CC1)c1ccccc1` (stereo not given) it is “inactive”.
Still for that read-out and setting: the entry for `C[n+]1ccc(C(=O)NCc2ccccc2)cc1` is “inactive”.
Same read-out and setting: the figure for `CCN(CC)CC(=O)Nc1sc2c(c1C(=O)c1ccccc1C)CCC2` is 17.8 µM (active); for `COc1cccc(-n2cc(C(=O)O)c3ccccc3c2=O)c1` it is “inactive”.
As to `Cc1ccc(S(=O)(=O)N2CCOCC2)cc1C(=O)NC(=S)N(Cc1ccccc1)C(C)C`, the Potency was 3.98 µM (active).
The same measure, in the same setting: the result for `COC(=O)c1ccc(OC(=O)c2cnccn2)cc1` reads “inactive”; that for `O=C(NCCc1ccc(Cl)cc1)c1cccc(N2CCCC2=O)c1`, “inactive”; that for `CC1Sc2ccc(S(=O)(=O)CCC(=O)NCc3ccccc3Cl)cc2NC1=O` (stereo not given), “inactive”.
`CC1CCN(C(=O)CCNC(=O)c2ccccc2)CC1`: the Potency entry was “inactive”.
On the same count and under the same terms, the figure for `O=C(NNC1=NCCC1)c1cccc(S(=O)(=O)N2CCCCC2)c1` is 10 µM (active); for `COc1cccc(N2CCN(c3ccc4nnc(CCC(=O)N5CCN(C)CC5)n4n3)CC2)c1` it is “inactive”.
The same measure, in the same setting: the entry for `Cc1cc(/C=N/Nc2ccc([N+](=O)[O-])cn2)c(C)n1-c1cccc(C(=O)O)c1` is “inactive”.
With `CCCN(CC1COc2ccccc2O1)C(=S)Nc1ccc(C)cc1` (stereo not given), the Potency is 12.6 µM (active).
On the same count and under the same terms, the entry for `O=C(CCCl)Nc1ccc(S(=O)(=O)NCc2ccco2)cc1` is “inactive”.
Take `CCOC(=O)N1CCN(C(c2cccnc2)c2ccc3cccnc3c2O)CC1` (stereo not given): the Potency is 6.31 µM (active).
On the same count and under the same terms, the result for `Cc1cccc(N2CCN(S(=O)(=O)c3ccc(-c4cc(C)no4)s3)CC2C)c1` (stereo not given) reads “inactive”; that for `CC(=O)NCCC(=O)Nc1nc(-c2ccc3c(c2)OCCO3)cs1`, “inactive”.
Still for that read-out and setting: the figure for `Cc1csc(-c2coc3cc(O[C@@H]4O[C@H](CO)[C@@H](O)[C@@H](O)[C@H]4O)ccc3c2=O)n1` is 15.8 µM (active).
With `CC1CCN(C(=O)/C(=C\c2ccccc2)NC(=O)c2ccccc2)CC1`, the Potency entry was “inactive”.
Same read-out and setting: the result for `Cc1cccc(-c2nc(CS(=O)CC(=O)NC(C)CCc3ccccc3)c(C)o2)c1` (stereo not given) reads “inactive”; that for `COc1ccccc1-n1c(SCC(=O)Nc2cccc(C(=O)O)c2)nnc1-c1ccccc1O`, “inactive”.
The same measure, in the same setting: the result for `O=C(Nc1nc2c(F)cc(F)cc2s1)C1COc2ccccc2O1` (stereo not given) reads “inactive”; that for `O=C(NC(=S)N1CCc2ccccc21)c1ccco1`, 3.16 µM (active).
In the case of `Cc1n[nH]c(=O)n1-c1ccc(C(C)C)cc1`, the Potency result was “inactive”.
`Cc1ccc(-c2csc(-c3c[nH]c4ccccc34)n2)cc1`: the Potency entry was “inactive”.
Still for that read-out and setting: the result for `Cc1cccc(CNS(=O)(=O)c2ccc(-c3cnc(C4CC4)o3)cc2)c1` reads “inactive”; that for `O=C(NCCOCc1ccc(Cl)cc1)c1ncn[nH]1`, “inactive”; that for `COc1ccc(C(=O)CSc2nnc(COc3ccccc3)n2Cc2ccco2)cc1`, “inactive”.
As to `Clc1ccc(C2CC(c3cccs3)n3ncnc3N2)cc1Cl` (stereo not given), the Potency is 17.8 µM (active).
Still for that read-out and setting: the entry for `CC(C)NS(=O)(=O)c1ccc(OCC(=O)NC2CCCCCC2)cc1` is “inactive”; for `Cc1cccc(-c2nc(Nc3ccc(O)cc3)c3ccccc3n2)c1` it is “inactive”.
